According to PubChem BioAssay (NCATS):
Inconclusive results are not listed. Calls of active or inactive are those of the source. Calls come from the whole dose curve; as a rule, active = well fitted curve in the direction sought with a large enough effect; inconclusive = small, poorly fitted or top-dose-only effect, or another doubt; inactive = no such curve, though single readings can be large; an effect the other way counts as inactive or inconclusive.

How the values were obtained:
[1] = qHTS of pediatric cancer cell lines to identify multiple opportunities for drug repurposing: Primary screen for SK-N-SH cells (AID 1347098); note: potency is the fitted concentration of half-maximal effect; nearly all actives have a fitted effect of over 65% in size
Summary of the method: (§1)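 Cells (500-1,000/well) rested 5 h, then received compounds for 48 h; metabolically active cells were measured by CellTiter-Glo luminescence. Final concentrations spanned up to 46 µM (MIPE, 11-point) or 0.59 nM-46 µM (NPC, 8-point) in primary screens, 11-point in follow-ups.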

[2] = qHTS of pediatric cancer cell lines to identify multiple opportunities for drug repurposing: Primary screen for LAN-5 cells (AID 1347100); note: potency is the fitted concentration of half-maximal effect
Summary of the method: (§2)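 Viability after 48 h compound treatment at 37C, 500-1,000 cells/well, read as ATP luminescence with CellTiter-Glo. Primary screens used 11-point (MIPE, 0.78 nM-46 µM) or 8-point (NPC, 0.59 nM-46 µM) final concentrations; follow-up screens used 11-point dilutions.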

[3] = qHTS of pediatric cancer cell lines to identify multiple opportunities for drug repurposing: Primary screen for Rh18 cells (AID 1347102); note: potency is the fitted concentration of half-maximal effect; nearly all actives have a fitted effect of over 65% in size
Summary of the method: as §2

[4] = qHTS of pediatric cancer cell lines to identify multiple opportunities for drug repurposing: Primary screen for OHS-50 cells (AID 1347103); note: potency is the fitted concentration of half-maximal effect; nearly all actives have a fitted effect of over 40% in size
Summary of the method: as §1

[5] = qHTS of pediatric cancer cell lines to identify multiple opportunities for drug repurposing: Primary screen for control Hh wild type fibroblast cells (AID 1347106);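 note: series mostly up to about 46 µM; a drop in luminescence marks cytotoxicity and a rise apparent proliferation; nearly all actives have a fitted effect of over 55% in size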
Summary of the method: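 Cells (500-1,000/well) in growth media were settled 5 h at 37 degrees C, then given compounds for 48 h. Viability was read as CellTiter-Glo luminescence. Primary runs used MIPE at 11 points (0.78 nM-46 µM) and NPC at 8 points (0.59 nM-46 µM); follow-ups used 11 points.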

[6] = qHTS of pediatric cancer cell lines to identify multiple opportunities for drug repurposing: Confirmatory screen for NB1643 cells (AID 1347109); note: nearly all actives have a fitted effect of over 45% in size; note: potency is the fitted concentration of half-maximal effect
Summary of the method: as §2

[7] = qHTS of pediatric cancer cell lines to identify multiple opportunities for drug repurposing: Confirmatory screen for A673 cells (AID 1347110); note: nearly all actives have a fitted effect of over 65% in size; note: potency is the fitted concentration of half-maximal effect
Summary of the method: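 Viability was read as ATP luminescence (CellTiter-Glo) after 48 h of compound exposure at 37 C in A673 cells seeded at 500-1,000/well. Titrations reached 46 uM final, with 11 points in the confirmatory screen. Concentration-response curves were fitted directly.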

[8] = qHTS of pediatric cancer cell lines to identify multiple opportunities for drug repurposing: Confirmatory screen for SK-N-MC cells (AID 1347111);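 note: potency is the fitted concentration of half-maximal effect; cells exposed to compound for 48 h before the readout; nearly all actives have a fitted effect of over 70% in size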
Summary of the method: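 SK-N-MC cells at 500-1,000 cells/well in growth media were pre-incubated 5 h, then exposed to compounds at 11-point dilutions for 48 h at 37 degrees C, 5% CO2. Viability was read as CellTiter-Glo luminescence.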

[9] = qHTS of pediatric cancer cell lines to identify multiple opportunities for drug repurposing: Confirmatory screen for BT-12 cells (AID 1347112); note: nearly all actives have a fitted effect of over 55% in size; note: potency is the fitted concentration of half-maximal effect
Summary of the method: as §2

[10] = qHTS of pediatric cancer cell lines to identify multiple opportunities for drug repurposing: Confirmatory screen for LAN-5 cells (AID 1347113); note: nearly all actives have a fitted effect of over 65% in size; note: potency is the fitted concentration of half-maximal effect
Summary of the method: as §2

[11] = qHTS of pediatric cancer cell lines to identify multiple opportunities for drug repurposing: Confirmatory screen for DAOY cells (AID 1347114)
Summary of the method: (§3)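 Viability measured as metabolically active cells via CellTiter-Glo luminescence following 48 hours of compound exposure, 11-point dilutions in confirmatory testing. 500-1,000 cells/well plated 5 hours before dosing; controls were DMSO and 2.3 µM bortezomib.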

[12] = qHTS of pediatric cancer cell lines to identify multiple opportunities for drug repurposing: Confirmatory screen for NB-EBc1 cells (AID 1347115); note: nearly all actives have a fitted effect of over 45% in size; note: potency is the fitted concentration of half-maximal effect
Summary of the method: as §2

[13] = qHTS of pediatric cancer cell lines to identify multiple opportunities for drug repurposing: Confirmatory screen for SJ-GBM2 cells (AID 1347116); note: potency is the fitted concentration of half-maximal effect; nearly all actives have a fitted effect of over 60% in size
Summary of the method: as §3

[14] = qHTS of pediatric cancer cell lines to identify multiple opportunities for drug repurposing: Confirmatory screen for BT-37 cells (AID 1347117); note: potency is the fitted concentration of half-maximal effect; nearly all actives have a fitted effect of over 55% in size
Summary of the method: as §2

[15] = qHTS of pediatric cancer cell lines to identify multiple opportunities for drug repurposing: Primary screen for NB1643 cells (AID 1347099); note: potency is the fitted concentration of half-maximal effect; nearly all actives have a fitted effect of over 50% in size
Summary of the method: (§4)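 Readout: CellTiter-Glo luminescence, 48 h treatment. Controls DMSO (neutral) and bortezomib 2.3 µM final (positive). Potency and efficacy taken from primary-screen concentration-response curves.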

[16] = qHTS of pediatric cancer cell lines to identify multiple opportunities for drug repurposing: Primary screen for RD cells (AID 1347104); note: potency is the fitted concentration of half-maximal effect; nearly all actives have a fitted effect of over 55% in size
Summary of the method: as §4

[17] = qHTS of pediatric cancer cell lines to identify multiple opportunities for drug repurposing: Primary screen for Rh41 cells (AID 1347108); note: potency is the fitted concentration of half-maximal effect; nearly all actives have a fitted effect of over 70% in size
Summary of the method: as §4

[18] = qHTS of pediatric cancer cell lines to identify multiple opportunities for drug repurposing: Primary screen for MG 63 (6-TG R) cells (AID 1347105); note: potency is the fitted concentration of half-maximal effect; nearly all actives have a fitted effect of over 50% in size
Summary of the method: as §4

[19] = qHTS of pediatric cancer cell lines to identify multiple opportunities for drug repurposing: Primary screen for Rh30 cells (AID 1347107); note: series mostly up to about 46 µM; nearly all actives have a fitted effect of over 75% in size
Summary of the method: as §2

Structure (SMILES)	Potency [1]	Potency [2]	Potency [3]	Potency [4]	Potency [5]	Potency [6]	Potency [7]	Potency [8]	Potency [9]	Potency [10]	Potency [11]	Potency [12]	Potency [13]	Potency [14]	Potency [15]	Potency [16]	Potency [17]	Potency [18]	Potency [19]
CCN1CCN(Cc2ccc(-c3cc4c(N[C@H](C)c5ccccc5)ncnc4[nH]3)cc2)CC1	21.5 µM (active)	0.0148 µM (active)	5.9 µM (active)	0.153 µM (active)	inactive	13.5 µM (active)	0.479 µM (active)	0.851 µM (active)	26.9 µM (active)	9.55 µM (active)	8.51 µM (active)	38 µM (active)	30.2 µM (active)	2.69 µM (active)					
CC(C)(C)NC(=O)[C@H]1CN(Cc2cccnc2)CCN1C[C@@H](O)C[C@@H](Cc1ccccc1)C(=O)N[C@H]1c2ccccc2C[C@H]1O	15.2 µM (active)			19.3 µM (active)	inactive		inactive		inactive	inactive		inactive			1.05 µM (active)	1.48 µM (active)	3.72 µM (active)		
CN(C)CC(C)(C)CNc1nn2c(-c3ccccc3)nnc2cc1C1CCC1	1.21 µM (active)	0.418 µM (active)		1.37 µM (active)	inactive	inactive		20.8 µM (active)	inactive	inactive		inactive			0.935 µM (active)			2.96 µM (active)	inactive
